Assay outcomes deposited in PubChem by several laboratories.
Jurkat NFkB inh: inhibitors of induced NF-kB luciferase reporter, primary screen, TCR NF-kB activation inhibitor project, cell-based, luminescence, uHTS. inhibition, % at 4 µM. 0.53% of 330,000 active. Jurkat, PMA/ionomycin-induced NF-kB luciferase reporter; in the data active = inhibition above about 50%
CSC inhib: cancer stem cell viability inhibitors, primary screen, luminescence; AID 2717, 2010; inhibition, % at 7.5 µM; 1.1% of 300,000 active; cancer stem cell-like cells viability; in the data active = inhibition above about 75%; tested in HMLE shEcad cells
697 NFkB inh: inhibitors of PMA/ionomycin-induced NF-kB reporter, 697 cells, primary screen, B-cell NF-kB inhibitor project, cell-based, luminescence, uHTS; 697 B-cell NF-kB luciferase reporter, 16 h; inhibition, % at 4 µM; 0.33% of 330,000 active; AID 435022, 2010; in the data active = inhibition above about 35%
Mdm2 MdmX PPI: inhibitors of human Mdm2-MdmX association, primary screen, cell-based, luminescence, split luciferase, SaOS-2, uHTS; Protein Mdm4 (Homo sapiens) + E3 ubiquitin-protein ligase Mdm2 (Homo sapiens), …; inhibition, % at 8 µM; 3% of 330,000 active; AID 485346, 2010; SaOS-2 split-luciferase Mdm2/MdmX complementation;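 active = inhibition of at least 50% at 8 µM in the primary screen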
Target sequence (O15151 whole entry, looked up): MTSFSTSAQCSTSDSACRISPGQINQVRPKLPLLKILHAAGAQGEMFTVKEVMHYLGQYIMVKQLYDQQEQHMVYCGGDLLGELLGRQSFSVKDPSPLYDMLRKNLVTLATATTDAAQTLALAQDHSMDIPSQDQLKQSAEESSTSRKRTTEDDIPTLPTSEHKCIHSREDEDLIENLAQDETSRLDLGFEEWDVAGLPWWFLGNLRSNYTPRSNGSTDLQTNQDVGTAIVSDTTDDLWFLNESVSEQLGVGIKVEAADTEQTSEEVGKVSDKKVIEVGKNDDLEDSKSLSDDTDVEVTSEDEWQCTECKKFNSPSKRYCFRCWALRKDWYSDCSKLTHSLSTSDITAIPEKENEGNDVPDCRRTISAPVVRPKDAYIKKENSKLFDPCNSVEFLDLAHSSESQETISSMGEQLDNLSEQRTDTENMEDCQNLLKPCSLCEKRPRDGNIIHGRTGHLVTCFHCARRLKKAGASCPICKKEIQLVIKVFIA
Target sequence (Q00987 whole entry, looked up): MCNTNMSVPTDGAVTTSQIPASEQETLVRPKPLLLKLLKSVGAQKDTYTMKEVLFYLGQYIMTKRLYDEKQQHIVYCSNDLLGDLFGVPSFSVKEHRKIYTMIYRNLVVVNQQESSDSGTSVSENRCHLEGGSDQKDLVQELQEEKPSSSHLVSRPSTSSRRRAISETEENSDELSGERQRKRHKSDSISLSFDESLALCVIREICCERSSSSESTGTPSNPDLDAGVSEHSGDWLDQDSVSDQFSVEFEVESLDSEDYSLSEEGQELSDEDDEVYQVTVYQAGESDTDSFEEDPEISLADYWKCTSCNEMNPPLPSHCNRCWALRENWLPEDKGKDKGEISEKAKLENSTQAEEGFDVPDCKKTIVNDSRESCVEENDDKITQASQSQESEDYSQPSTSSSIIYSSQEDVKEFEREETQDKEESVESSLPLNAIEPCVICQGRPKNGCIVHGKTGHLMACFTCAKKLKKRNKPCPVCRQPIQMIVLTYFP
Beta cell apopt: inhibitors of cytokine-induced beta cell apoptosis, primary screen, luminescence. INS-1E cytokine-induced death, ATP luminescence, 48 h; percent of positive-control rescue, neutral wells zero. protection from apoptosis, % (test concentration not listed). 0.8% of 300,000 active;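 active = Every replicate reaches about 75%, or at least half do and their mean reaches it too, limit read from the data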;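 also: 0% = cytokine-treated negative control wells and 100% = positive control rescue; higher means more ATP so stronger rescue from cytokine killing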
Gli-Sufu antag: Gli-Sufu pathway antagonists, primary screen, luciferase luminescence, Sufu-KO-LIGHT cells, uHTS; Sufu-KO-LIGHT fibroblasts, Gli luciferase reporter luminescence; inhibition, % at 5 µM; 0.74% of 340,000 active;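 active = inhibition above about 55%, limit read from the data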;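 also: 0% = DMSO-treated cells and 100% = wells with medium but no cells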
Numbers without * were called inactive; u = inconclusive; x = no result given. This is a sample that favours compounds with a hit; in the whole collection about 4.5% have one here.

SMILES	Jurkat NFkB inh	CSC inhib	697 NFkB inh	Mdm2 MdmX PPI	Beta cell apopt	Gli-Sufu antag
O=c1c2ccccc2nc(/C=C/c2ccccc2F)n1-c1ccccc1O	7.1	98.4*	13.9	48.8	14.5	-1.4
COCCNC(=O)c1c(N)n(CCC(C)C)c2nc3ccccc3nc12	5.8	24.1	20.6	18.0	-14.6	7.4
COc1cc(/C=C2\C[C@H]3[C@@H]4CC=C5C[C@@H](N6CCCC6)CC[C@]5(C)[C@H]4CC[C@]3(C)[C@H]2O)cc(OC)c1OC	x	x	x	x	x	21.1
Cc1cc(N(CCCl)CCCl)ccc1C=NNC(=O)Cc1cc(=O)oc2cc(O)ccc12	x	x	x	x	x	20.2
C[C@H]1[C@@H](OS(=O)(=O)O)C[C@@H]2C[C@H]([C@@H](O)c3cc(=O)[nH]c(=O)[nH]3)NC3=NC[C@H]1N32	x	x	x	x	x	76.2*
CC1=CC2OC3CC4OC(=O)C=CC=CC(C(C)O)OCC(O)C5(C)OC5C(=O)OCC2(CC1O)C4(C)C31CO1 (stereo not drawn)	x	x	x	x	x	88.3*
COc1ccccc1N1CCN(Cc2cc(C)c(C)cc2O)CC1	-2.5	13.8	-20.1	-13.5	-6.1	7.8
C=C1C(=O)OC2CC(C)C3C=CC(=O)C3(C)C(O)C12 (stereo not drawn)	x	x	x	x	x	93.9*
C/C(=N\Nc1ccccc1)c1c(O)n(Cc2ccccc2)c(=O)[nH]c1=O	2.9	109.9*	4.9	9.6	2.9	1.0
CCOC(=O)c1c(-c2ccc(OC)cc2)oc2ccc(OC(=O)N(C)C)cc12	-19.4	76.1*	-1.6	17.9	2.5	4.9
CC(=O)OC1CCC2(C)C3CCC4(C)C(OC(C)=O)CCC4C3C(C)C2(O)C1 (stereo not drawn)	x	x	x	x	x	6.6
CC(C)(O)/C=C/C(=O)C(C)(O)C1C(O)CC2(C)C3CC=C4C(C=C(O)C(=O)C4(C)C)C3(C)C(=O)CC12C (stereo not drawn)	x	x	x	x	x	88.8*
CCCC/C(C)=C/[C@@H](NP(=O)(c1ccccc1)c1ccccc1)c1ccccc1	6.8	113.6*	16.6	36.5	4.1	3.8
C/C(=N\NC(=O)c1ccccc1O)c1c(O)n(Cc2ccccc2)c(=O)[nH]c1=O	-0.3	0.9	11.0	20.4	2.5	1.8
Cc1cccc(N2C(=O)NC(=O)/C(=C\C=C\c3ccco3)C2=O)c1	10.9	u	0.0	27.0	29.8	-1.4
Nc1ccccc1N=Cc1c(O)n(CCC2=CCCCC2)c(=O)[nH]c1=O	0.3	96.2*	-6.0	23.8	96.7*	-2.9
CC(C)=CCc1c(O)cc2c(c1O)C(=O)CC(c1ccc(O)cc1)O2 (stereo not drawn)	-2.6	98.6*	-33.1	28.6	x	-10.8
COc1cc(CN2CCN(c3cc(C)ccc3C)CC2)ccc1O	-3.5	-5.4	-22.5	31.1	107.8*	14.8
CC1=CC2OC3CC4OC(=O)C=CC=CC(=O)OCCC(C)C(O)C(=O)OCC2(CC1)C4(C)C31CO1 (stereo not drawn)	x	x	x	x	x	92.0*
C/C(=N\Nc1ccccc1)c1c(O)n(-c2ccccc2)c(=O)[nH]c1=O	12.8	75.3*	18.0	-19.4	1.2	2.9
O=C(COc1ccc(Br)cc1)N1CCN(Cc2c[nH]c3ccccc23)CC1	20.5	6.9	-24.0	21.4	106.4*	x
CCCCn1c(=O)c(C(=O)Nc2ccccc2)c(O)c2ccccc21	-23.1	44.9	-27.5	4.3	22.4	3.0
CCC(=O)Nc1ccccc1	3.7	-10.1	10.5	-0.4	x	-1.2
C=CCN1CC[C@]23c4c5ccc(O)c4OC2C(O)C=CC3[C@H]1C5 (stereo partly drawn)	-3.3	x	21.7	12.4	x	9.6
CC1CCN(C(CC(=O)c2ccccc2)C(=O)c2ccccc2)CC1 (stereo not drawn)	x	x	x	x	x	-90.4
SMILES	Jurkat NFkB inh	CSC inhib	697 NFkB inh	Mdm2 MdmX PPI	Beta cell apopt	Gli-Sufu antag
CC12C=CC(=O)C=C1CCC1C2C(O)CC2(C)C1CCC2(C)O (stereo not drawn)	x	x	x	x	x	0.6
CC1CC2(C)C(=CC1=O)CCC1C3CCC(C)(O)C3(C)CC3OC312 (stereo not drawn)	x	x	x	x	x	10.8
C/C(=N\Nc1ccccc1)c1c(O)n(C)c(=O)n(C)c1=O	1.8	91.5*	0.4	3.4	-3.5	-4.8
COc1ccc(N/N=C/c2c(O)n(-c3cccc(C)c3)c(=O)[nH]c2=O)cc1	15.9	95.2*	24.5	5.6	-10.5	3.5
Cn1c(=O)n(C)c2cc([N+](=O)[O-])c(N3CCNCC3)cc21	10.3	-10.9	3.3	4.9	-1.0	57.3*
COC(=O)C1=C(c2cccc(OCc3ccccc3)c2)C[C@@H]2CC[C@H]1N2C(=O)NCc1ccccc1OC	-13.2	32.8	-11.5	9.7	2.1	14.6
Cc1nc(C)c(C(=O)NN=Cc2ccc(N(CCCl)CCCl)cc2)s1	x	x	x	x	x	-7.0
C[n+]1c2ccccc2nc2ccc(NCCO)cc21	25.7	17.4	-31.9	5.1	22.1	-8.2
COc1cccc(-c2sc3ccccc3c2-c2ccc(OCCN3CCOCC3)cc2)c1	-3.4	104.0*	7.9	47.2	-9.6	-11.4
C=CCCC1(CC(C)C)C(=O)NC(=S)NC1=O	x	x	x	x	x	-14.8
CC(N)C(=O)NC1C2C(=C(O)CC(O)C2O)C(=O)OC1(C)C(Cl)Cl (stereo not drawn)	x	x	x	x	x	75.8*
CCCCn1c(=O)c(C(=O)Nc2ncccc2C)c(O)c2ccccc21	0.3	8.3	-20.7	25.9	-9.2	5.6
CCC1CN1P(=O)(c1ccccc1)N1CC1CC (stereo not drawn)	x	x	x	x	x	2.9
NS(=O)(=O)c1ccc(N=Cc2c(O)n(C3CCCCC3)c(=O)n(C3CCCCC3)c2=O)cc1	9.1	90.2*	5.5	40.4	1.5	1.8
CCCCCn1c(=O)c(C(=O)NC(C)c2ccccc2)c(O)c2ccccc21 (stereo not drawn)	-12.8	34.2	15.5	31.9	109.4*	9.3
C[C@]12CC[C@@H](O)CC1=CCC1C2CC[C@@]2(C)C1C[C@@H](F)[C@H]2O (stereo partly drawn)	x	x	x	x	x	3.5
CC1=CC(C)CC(C)OC(=O)CC(c2ccc(O)cc2)NC(=O)C(Cc2c(Br)[nH]c3ccccc23)N(C)C(=O)C(C)NC(=O)C(C)C1 (stereo not drawn)	x	x	x	x	x	83.3*
CCOC(=O)C(=CNc1ccc(C(O)(C(=O)OCC)C(F)(F)F)cc1C)C(=O)OCC (stereo not drawn)	-8.7	11.1	-3.9	-2.2	96.7*	24.1
COC(=O)C1=C(c2cccc(C#N)c2)C[C@@H]2CC[C@H]1N2C(=O)N1CCC(C)CC1	6.1	4.3	-0.8	24.6	0.0	4.1
O=C(COc1ccc2ccccc2c1)N1CCN(Cc2c[nH]c3ccccc23)CC1	-0.5	10.7	-35.2	22.1	101.8*	-2.4
O=C(/C=C/c1ccc2c(c1)OCO2)c1c(O)n(CCC2=CCCCC2)c(=O)[nH]c1=O	x	84.2*	x	x	0.5	3.1
